# MCF10A rereplic = inducers of DNA re-replication in MCF 10A breast cells; MCF 10A DNA re-replication, Hoechst nuclear intensity, 48 h; hit rate 2.9% among 350,000; Potency, µM (doses to about 46.1 µM), for the others: at the top dose activity, positive = re-replication, usual class: activators; note: % of control where 0% means no effect; nearly all actives have a fitted effect of over 50% in size
# HT1080 IDH1KD tx = kills HT-1080 cells with IDH1 knockdown. HT-1080 IDH1 knockdown viability, ATP luminescence, 48 h. Potency, µM (series often up to 46.1 µM), for inactives: top-dose activity, negative = toxicity, hits mostly cytotoxic. hit rate 2% among 360,000. AID 686971;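 note: 0% = DMSO wells and -100% = cell-free medium wells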
#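 After a 2 h attachment period, IDH1KD HT-1080 cells took pin-transferred compound for 48 h at 37 °C; ATP-based luminescence after 10 min room-temperature reagent incubation reported viability.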
# KB-3-1 cytotox = KB-3-1 parental cell cytotoxicity; KB-3-1 viability, CellTiter-Glo ATP luminescence, 72 h; Potency, µM (titrated, usually from 46.1 µM), actives largely listed as cytotoxic; hit rate 1.4% among 400,000; AID 1347075; note: % is set by controls: 0 for no effect and ±100 for the full control effect; nearly all actives have a fitted effect of over 60% in size
#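 Viability of parental KB-3-1 cells, measured by CellTiter-Glo luminescence, followed a 72 h incubation at 37 °C with pinned compounds in phenol-red-free DMEM containing 10% FBS.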
# KB-V1 MDR tox = kills drug-selected multidrug resistant KB-V1 cells; hit rate 3.4% among 400,000; Potency, µM (titrated, usually from 46.1 µM), actives largely listed as cytotoxic; KB-V1 MDR cells viability, CellTiter-Glo, 72 h; note: % is set by controls: 0 for no effect and ±100 for the full control effect; nearly all actives have a fitted effect of over 60% in size
#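 KB-V1 MDR subline cells in DMEM (phenol-red free, 10% FBS) exposed to compounds in qHTS concentration series for 72 h at 37 degrees C. Viability read by CellTiter-Glo luminescence; concentration-effect curves fitted after normalization and correction.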
# HT1080NT lethal = kills 2HG-producing HT-1080-NT fibrosarcoma cells. HT-1080-NT fibrosarcoma viability, CellTiter-Glo ATP luminescence, 48 h. Potency, µM (series often up to 46.1 µM), for the others: top-dose activity, negative = less viability, most hits filed as cytotoxic. hit rate 1.6% among 360,000. AID 686970;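 note: NT is the 2HG producing partner of a matched IDH1 knockdown line; 0% = DMSO-treated cells and -100% = media-only wells without cells; nearly all actives have a fitted effect of over 55% in size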
#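 Fibrosarcoma NT cells, 750 per well in 5% FBS RPMI, were exposed to compound for 48 hours. Viability: CellTiter-Glo luminescence.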
# SW480 rereplic = inducers of DNA re-replication in SW480 colon cancer cells. AID 624297. hit rate 1.8% among 340,000. Potency, µM (doses to about 46.1 µM), for inactives: at the highest dose re-replication activation, most hits filed as activators. SW480 DNA re-replication, Hoechst DNA content imaging, 48 h; note: % of control where 0% means no effect; nearly all actives have a fitted effect of over 55% in size
#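 Hoechst fluorescence of nuclei (405 nm excitation, 500-530 nm emission) measured by plate-scanning imager after 48 hr compound exposure at 37 C; re-replication scored as increased number of nuclei with elevated intensity.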
# Starred values were filed as active, the others as inactive; i = inactive; ? = inconclusive; . = no result shown; [ ] = another dose, or the depositor's remark. Rows were chosen to be rich in hits. Some 8% of all compounds tested hit in one or more screens of this group. Calls come from the whole dose curve; as a rule, active = well fitted curve in the direction sought with a large enough effect; inconclusive = small, poorly fitted or top-dose-only effect, or another doubt; inactive = no such curve, though single readings can be large; an effect the other way counts as inactive or inconclusive. Potency is the fitted concentration of half-maximal effect.
SMILES,MCF10A rereplic,HT1080 IDH1KD tx,KB-3-1 cytotox,KB-V1 MDR tox,HT1080NT lethal,SW480 rereplic
COC(=O)c1ccc(C2C=C(c3ccc(Cl)cc3)Nc3nc4ccccc4n32)cc1 (stereo not drawn),.,.,i,i,.,.
Cc1cc(NC(=O)c2ccc(C(C)(C)C)cc2)no1,11%,-7%,i,i,3%,20%
COc1ccc(CC(=O)Nc2ccc(S(=O)(=O)Nc3ncccn3)cc2)cc1OC,-19%,16%,i,i,-4%,16µM*
CCCn1c2ccccc2c2cnn(CC(=O)NCCCN(Cc3ccccc3)C(C)C)c(=O)c21,.,.,i,i,.,.
c1ccc(Cn2c(CNc3nc4ccccc4n3CCN3CCOCC3)nc3ccccc32)cc1,27%,?,i,8.2µM*,?,7%
Cc1ccsc1/C=N\NC(=O)Cn1nnc2ccccc21,?,?,?,?,-21%,18µM*
Cc1ccc(-n2c(C)n[nH]c2=S)cc1,1%,-1%,i,?,21%,4%
C/C(=N\NC(=O)c1ccc(N/N=C(\C)c2ccc(O)cc2)cc1)c1ccc(O)cc1,21µM*,?,i,i,-29%,9%
CC(=O)C(Sc1nc(-c2ccccc2Cl)nc2c1c(=O)n(C)c(=O)n2C)C(=O)N(C)C (stereo not drawn),.,.,i,i,.,.
CCCCCCCCCCCCCCCC(=O)Nc1ccn(C2OC(CO)C(O)C2O)c(=O)n1 (stereo not drawn),-6%,?,?,i,-4%,2.6µM*
O=C(Nc1ccc(Cl)cn1)c1ccc([N+](=O)[O-])o1,12µM*,21µM*,i,?,23µM*,2.9µM*
Cc1cc(C)n2nc(SCc3nnc(-c4ccccc4Br)o3)nc2n1,0%,4%,i,13µM*,0%,-14%
CCN(C[C@H]1N[C@@](CC)(C(=O)OC)[C@H]2C(=O)N(Cc3ccccc3)C(=O)[C@@H]12)C(=O)c1ccc(C(C)(C)C)cc1,?,21µM*,i,?,?,-8%[9.22 µM]
C=CCN(c1ccccc1OC)S(=O)(=O)c1cccc(C(=O)OCC(=O)c2c(N)n(C)c(=O)n(C)c2=O)c1,20%,-1%,?,8.2µM*,-6%,1%
O=[N+]([O-])c1ccc(/C=C/c2ccnc3ccccc23)cc1,.,.,?,i,.,.
CCCN(CCC)CCNC(=O)c1cc(-c2ccc(Br)s2)nc2ccccc12,.,.,i,i,.,.
CCc1cc[n+](CC(=O)c2ccc(F)cc2)cc1C(=O)O,.,.,i,i,.,.
CCOC(=O)N1CCN(C(=O)c2ccc3c(c2)N(C)C(=O)/C(=C\c2ccc(OCC)c(OC)c2)S3)CC1,?,?,?,i,-19%,10µM*
CC(=O)N(CCC1(C(C)C)CCOC(C)(C)C1)Cc1ccco1 (stereo not drawn),1%,-2%,i,12µM*,-3%,-2%
Cc1ccc(-c2noc(CN(C(=O)Cc3ccccc3)C(C)C)n2)cc1,0%,-30%,i,23µM*,-16%,3%
CC(=O)C1=NN(c2ccccc2)C(c2ccc3c(c2)OCO3)N1c1ccccc1 (stereo not drawn),8.2µM*,-29%,?,i,-21%,5.8µM*
CCOC(=O)C(C)Oc1cccc2c(=O)n(CC(=O)Nc3ccc4c(c3)OCCO4)ccc12 (stereo not drawn),0%,14%,i,i,-6%,-6%
CCOc1ccccc1NC(=O)c1cccc2ccccc12,?,-5%,?,i,-13%,?
CN(C(=O)CC(=O)Nc1ccc2nc3n(c(=O)c2c1)CCCCC3)c1ccccc1F,.,.,i,i,.,.
COc1cc(C2c3c(-c4cc(C)cc(C)c4O)n[nH]c3C(=O)N2CCCO)cc(OC)c1OC (stereo not drawn),7%,-4%,i,i,-2%,-3%
SMILES,MCF10A rereplic,HT1080 IDH1KD tx,KB-3-1 cytotox,KB-V1 MDR tox,HT1080NT lethal,SW480 rereplic
CCOC(=O)c1sc(=S)n(C)c1NC(=O)c1ccc(C(C)(C)C)cc1,?,16µM*,?,?,?,2%
O=C(/C=C1\NC2(CCCC2)Cc2ccccc21)C(=O)N/N=C/c1ccccc1O,?,?,?,?,23µM*,?
COc1ccc(N2CCN(C(=O)c3cc(-c4ccc(F)cc4)[nH]c3C)CC2)cc1,26%,-12%,i,i,-14%,-32%
CCN(CC)S(=O)(=O)c1ccc(N2CCCC2)c(NS(=O)(=O)c2ccc(OC)cc2)c1,-7%,0%,i,4.1µM*,-2%,?
O=c1c2ccccc2sn1-c1ccc(S(=O)(=O)N2CCOCC2)cc1,.,.,i,i,.,.
CC(=O)c1cccc(CN2CCCC(C(=O)Nc3ccc(-c4ccco4)cc3)C2)c1 (stereo not drawn),?,?,i,i,-10%,8.2µM*
CCc1ccc(-c2nc(CSCC(=O)NCCCN3CCCC3=O)c(C)o2)cc1,18%,-4%,i,16µM*,-1%,-4%
COc1cc(/C=N/n2c(-c3ccc4c(c3)NC(=O)CO4)csc2=Nc2cccc(C)c2)ccc1O,23µM*,-15%,i,i,-9%,?
CCN(c1ccccc1)S(=O)(=O)c1ccc(Cl)c(NC(=O)CN(C)Cc2cccc(F)c2)c1,?,-15%,?,16µM*,-1%,20%
CCOc1ccccc1CNC(=O)c1ccc(N2Cc3ccccc3Oc3ncccc32)s1,.,.,i,i,.,.
CCOc1ccc(-c2nc3c(c(SCC(=O)N4CCCCC4)n2)Cc2cc(C)ccc2O3)cc1,.,.,i,?,.,.
CC(=O)/C(C#N)=C1\NC(=O)C(Cc2cc(Cl)ccc2Cl)S1 (stereo not drawn),17%,?,15µM*,6.5µM*,23µM*,-13%
O=C(CSCc1ccccc1)N1CCN(c2ccc(F)cc2)CC1,26µM*,-3%,i,?,-29%,1%
CCOC(=O)C(=Cc1ccc(-n2ccnc2)cc1)C(=O)OCC,2.6µM*,5.8µM*,21µM*,?,10µM*,6.5µM*
COC(=O)c1[nH]c2ccccc2c1NC(=O)CN1CCN(c2cccc(OC)c2)C(C)C1 (stereo not drawn),20%,?,18µM*,?,-19%,8%
COCCn1c(=O)[nH]c2cc(C(=O)N3CCN(Cc4ccc5c(c4)OCO5)CC3)ccc2c1=O,10%,1%,i,i,5%,5%
Cc1cccc(CNC(=O)C2CCN(S(=O)(=O)c3ccc4c(c3)CCCN4C(=O)C3CCC3)CC2)c1,.,.,?,i,.,.
CCOC(=O)c1ccc(NC(=O)c2ccc(=O)n(Cc3cccc(C)c3)c2)cc1,.,.,i,?,.,.
CCc1ccc(S(=O)(=O)c2nnn3c2nc(NCc2cccc(OC)c2)c2cc(Cl)ccc23)cc1,.,.,i,i,.,.
Cc1ccc(S/C=C\C(=O)c2ccccc2)cc1,4.1µM*,13µM*,i,?,22µM*,?
CCOC(=O)c1cc(OC(=O)c2cc(OC)c(OC)c(OC)c2)n(-c2ccccc2)n1,.,.,i,i,.,.
COc1cccc(/C=N/Nc2nnc(C)n2N)c1O,21%,21µM*,i,i,?,?
COc1ccc(-n2c(=O)c3c4c(sc3n(Cc3c(F)cccc3Cl)c2=O)CN(C(C)=O)CC4)cc1OC,.,.,i,i,.,.
Cc1ccc(-c2csc(=Nc3ccccc3)n2Cc2ccc3c(c2)OCO3)cc1,.,.,i,i,.,.
